In ChEMBL document CHEMBL3988442, “University of Dundee, Small-Polar-MMV Screening Library” (2021):
For part of these data: Potency and affinity values are given separately.

Key:
Set-up in all cases: scale not given: direction of the effect not stated beside the values
[1] = target: Protein translocase subunit SecA (Escherichia coli (strain K12)) (UniProt P10408); assay: Assay to Identify E. coli SecA ATPase Inhibitors; assay type: functional; conditions: 30 µM
[2] = target: T1, Ubiquitin-activating enzyme e1, putative (Leishmania donovani (strain BPK282A1)) (UniProt E9BSI1); assay: Leishmania donovani Ubiquitin Activating Enzyme (LdE1); assay type: functional; conditions: 30 µM
T1 sequence (whole entry): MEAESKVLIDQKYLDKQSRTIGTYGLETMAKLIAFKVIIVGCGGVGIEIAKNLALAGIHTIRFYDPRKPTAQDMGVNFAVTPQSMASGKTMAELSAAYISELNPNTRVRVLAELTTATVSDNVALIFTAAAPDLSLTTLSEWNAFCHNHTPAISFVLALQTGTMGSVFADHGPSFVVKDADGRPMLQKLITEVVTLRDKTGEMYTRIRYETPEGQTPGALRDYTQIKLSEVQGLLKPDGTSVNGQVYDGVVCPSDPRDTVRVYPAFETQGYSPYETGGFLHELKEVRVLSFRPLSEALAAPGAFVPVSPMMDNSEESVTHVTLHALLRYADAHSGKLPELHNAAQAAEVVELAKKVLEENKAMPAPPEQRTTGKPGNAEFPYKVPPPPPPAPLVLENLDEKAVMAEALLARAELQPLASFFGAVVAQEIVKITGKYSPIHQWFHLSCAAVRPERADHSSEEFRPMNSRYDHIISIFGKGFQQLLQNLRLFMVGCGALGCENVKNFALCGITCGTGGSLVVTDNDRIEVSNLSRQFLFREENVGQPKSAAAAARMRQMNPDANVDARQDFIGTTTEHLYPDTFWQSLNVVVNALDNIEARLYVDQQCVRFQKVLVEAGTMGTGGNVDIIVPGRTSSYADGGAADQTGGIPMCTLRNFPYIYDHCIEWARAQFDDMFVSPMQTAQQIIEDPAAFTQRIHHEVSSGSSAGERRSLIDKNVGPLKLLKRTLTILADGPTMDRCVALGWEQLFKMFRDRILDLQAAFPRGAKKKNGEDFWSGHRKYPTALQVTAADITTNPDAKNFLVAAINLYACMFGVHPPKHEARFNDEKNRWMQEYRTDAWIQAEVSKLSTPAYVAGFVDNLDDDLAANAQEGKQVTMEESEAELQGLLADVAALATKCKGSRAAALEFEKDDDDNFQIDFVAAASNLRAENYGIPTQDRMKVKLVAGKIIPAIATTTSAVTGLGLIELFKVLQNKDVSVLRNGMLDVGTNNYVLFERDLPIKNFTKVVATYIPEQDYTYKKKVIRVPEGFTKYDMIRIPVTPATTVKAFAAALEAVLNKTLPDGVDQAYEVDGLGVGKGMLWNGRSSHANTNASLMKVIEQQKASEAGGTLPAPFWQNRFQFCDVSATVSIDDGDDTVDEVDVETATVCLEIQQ

[3] = target: Sialic acid-binding Ig-like lectin 9 (Homo sapiens) (UniProt Q9Y336); assay: Hs-Siglec9 ALPHAscreen SOP 20170721; conditions: 10 µM
Sequence of Sialic acid-binding Ig-like lectin 9 (Homo sapiens) (Q9Y336 whole entry): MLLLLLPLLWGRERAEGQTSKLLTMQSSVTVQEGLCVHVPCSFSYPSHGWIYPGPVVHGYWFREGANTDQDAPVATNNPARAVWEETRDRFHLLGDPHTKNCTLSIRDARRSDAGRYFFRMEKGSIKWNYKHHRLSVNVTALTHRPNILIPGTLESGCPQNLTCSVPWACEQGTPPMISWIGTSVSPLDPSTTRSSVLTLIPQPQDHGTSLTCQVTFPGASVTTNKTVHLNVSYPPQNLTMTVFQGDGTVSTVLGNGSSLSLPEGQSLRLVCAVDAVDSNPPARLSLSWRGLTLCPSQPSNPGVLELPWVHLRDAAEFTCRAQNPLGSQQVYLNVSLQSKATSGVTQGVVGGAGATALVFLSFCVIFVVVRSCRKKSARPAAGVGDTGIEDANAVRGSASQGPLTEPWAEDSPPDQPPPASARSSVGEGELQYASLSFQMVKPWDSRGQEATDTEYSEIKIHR

Trypanosoma cruzi = assay: Trypanosoma cruzi phosphomannomutase and mannose-1-phosphate guanylyltransferase assay; assay type: functional; conditions: 10 µM
[4] = target: T2, Arginase-2, mitochondrial (Homo sapiens) (UniProt P78540); assay: in vitro enzyme assay to detect the production of urea directly proportional to the activity of Arginase II; assay type: functional; conditions: 33.3 µM; also: in the data most compounds retested in dose-response had high values
T2 sequence (whole entry): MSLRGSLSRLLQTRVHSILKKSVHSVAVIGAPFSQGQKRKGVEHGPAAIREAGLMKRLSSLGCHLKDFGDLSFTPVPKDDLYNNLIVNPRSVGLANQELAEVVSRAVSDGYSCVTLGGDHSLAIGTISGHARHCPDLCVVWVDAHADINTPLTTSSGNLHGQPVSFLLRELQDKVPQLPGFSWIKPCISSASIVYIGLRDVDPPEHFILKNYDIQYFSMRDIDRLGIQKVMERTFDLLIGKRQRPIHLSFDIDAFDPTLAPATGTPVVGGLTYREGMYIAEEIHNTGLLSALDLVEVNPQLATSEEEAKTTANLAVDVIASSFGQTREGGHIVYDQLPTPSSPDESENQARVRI

[5] = target: T3, Proteasome subunit beta (Trypanosoma cruzi) (UniProt O96673); assay: Trypanosoma cruzi proteasome chymotrypsin-like activity (TcProtChymo) assay.; also: in the data most compounds retested in dose-response had high values; assay type: functional; conditions: 9.37 µM
T3 sequence (whole entry): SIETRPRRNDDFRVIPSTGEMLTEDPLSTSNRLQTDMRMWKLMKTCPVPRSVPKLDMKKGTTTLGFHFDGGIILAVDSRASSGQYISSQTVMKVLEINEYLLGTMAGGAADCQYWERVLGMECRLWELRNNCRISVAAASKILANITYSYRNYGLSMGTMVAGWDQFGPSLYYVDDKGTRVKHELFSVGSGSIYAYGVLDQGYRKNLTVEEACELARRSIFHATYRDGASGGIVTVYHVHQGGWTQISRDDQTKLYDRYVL

Homo sapiens = species: Homo sapiens; assay: To identify inhibition of the IFN signalling (Jak-Stat) pathway via expression of an eGFP reporter gene under the control of an IFN-stimulated response element (ISRE) containing MxA promoter.; assay type: functional; conditions: 30 µM
[6] = target: T4, Tyrosyl-tRNA synthetase, putative (Trypanosoma cruzi (strain CL Brener)) (UniProt Q4DSP6); assay: Trypanosoma cruzi tyrosyl tRNA synthetase (TcYRS) _High Tyrosine SOP; assay type: functional; conditions: 30 µM; also: in the data most compounds retested in dose-response had high values
T4 sequence (whole entry): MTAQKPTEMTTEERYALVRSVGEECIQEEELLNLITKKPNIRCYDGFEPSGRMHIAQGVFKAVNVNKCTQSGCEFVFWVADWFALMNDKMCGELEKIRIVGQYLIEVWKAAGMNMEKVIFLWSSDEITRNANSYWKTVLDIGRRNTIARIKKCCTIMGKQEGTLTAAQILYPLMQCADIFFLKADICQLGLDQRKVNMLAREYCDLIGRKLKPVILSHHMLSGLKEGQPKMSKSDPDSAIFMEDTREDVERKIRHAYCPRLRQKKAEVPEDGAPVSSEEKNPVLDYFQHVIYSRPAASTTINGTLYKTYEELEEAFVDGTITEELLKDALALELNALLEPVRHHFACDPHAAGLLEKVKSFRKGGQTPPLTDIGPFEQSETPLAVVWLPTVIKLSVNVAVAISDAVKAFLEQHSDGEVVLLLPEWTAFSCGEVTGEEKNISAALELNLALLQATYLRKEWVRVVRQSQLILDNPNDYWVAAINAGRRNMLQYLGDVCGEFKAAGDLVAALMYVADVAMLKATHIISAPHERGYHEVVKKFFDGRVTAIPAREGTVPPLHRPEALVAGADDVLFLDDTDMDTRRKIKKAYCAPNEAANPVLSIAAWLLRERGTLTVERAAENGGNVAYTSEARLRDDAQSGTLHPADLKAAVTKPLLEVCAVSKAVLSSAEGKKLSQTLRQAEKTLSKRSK

[7] = target: T4, Tyrosyl-tRNA synthetase, putative (Trypanosoma cruzi (strain CL Brener)); assay: Trypanosoma cruzi tyrosyl tRNA synthetase (TcYRS) SOP; assay type: functional; conditions: 30 µM
[8] = target: Chromo domain-containing protein 1 (Saccharomyces cerevisiae (strain ATCC 204508 / S288c) (Baker's yeast)) (UniProt P32657); assay: ScCHD-1 Enzyme Inhibition Assay; assay type: functional; conditions: 30 µM; also: in the data most compounds retested in dose-response had high values
Sequence of Chromo domain-containing protein 1 (Saccharomyces cerevisiae (strain ATCC 204508 / S288c) (Baker's yeast)) (P32657 whole entry, the tested form may be a part): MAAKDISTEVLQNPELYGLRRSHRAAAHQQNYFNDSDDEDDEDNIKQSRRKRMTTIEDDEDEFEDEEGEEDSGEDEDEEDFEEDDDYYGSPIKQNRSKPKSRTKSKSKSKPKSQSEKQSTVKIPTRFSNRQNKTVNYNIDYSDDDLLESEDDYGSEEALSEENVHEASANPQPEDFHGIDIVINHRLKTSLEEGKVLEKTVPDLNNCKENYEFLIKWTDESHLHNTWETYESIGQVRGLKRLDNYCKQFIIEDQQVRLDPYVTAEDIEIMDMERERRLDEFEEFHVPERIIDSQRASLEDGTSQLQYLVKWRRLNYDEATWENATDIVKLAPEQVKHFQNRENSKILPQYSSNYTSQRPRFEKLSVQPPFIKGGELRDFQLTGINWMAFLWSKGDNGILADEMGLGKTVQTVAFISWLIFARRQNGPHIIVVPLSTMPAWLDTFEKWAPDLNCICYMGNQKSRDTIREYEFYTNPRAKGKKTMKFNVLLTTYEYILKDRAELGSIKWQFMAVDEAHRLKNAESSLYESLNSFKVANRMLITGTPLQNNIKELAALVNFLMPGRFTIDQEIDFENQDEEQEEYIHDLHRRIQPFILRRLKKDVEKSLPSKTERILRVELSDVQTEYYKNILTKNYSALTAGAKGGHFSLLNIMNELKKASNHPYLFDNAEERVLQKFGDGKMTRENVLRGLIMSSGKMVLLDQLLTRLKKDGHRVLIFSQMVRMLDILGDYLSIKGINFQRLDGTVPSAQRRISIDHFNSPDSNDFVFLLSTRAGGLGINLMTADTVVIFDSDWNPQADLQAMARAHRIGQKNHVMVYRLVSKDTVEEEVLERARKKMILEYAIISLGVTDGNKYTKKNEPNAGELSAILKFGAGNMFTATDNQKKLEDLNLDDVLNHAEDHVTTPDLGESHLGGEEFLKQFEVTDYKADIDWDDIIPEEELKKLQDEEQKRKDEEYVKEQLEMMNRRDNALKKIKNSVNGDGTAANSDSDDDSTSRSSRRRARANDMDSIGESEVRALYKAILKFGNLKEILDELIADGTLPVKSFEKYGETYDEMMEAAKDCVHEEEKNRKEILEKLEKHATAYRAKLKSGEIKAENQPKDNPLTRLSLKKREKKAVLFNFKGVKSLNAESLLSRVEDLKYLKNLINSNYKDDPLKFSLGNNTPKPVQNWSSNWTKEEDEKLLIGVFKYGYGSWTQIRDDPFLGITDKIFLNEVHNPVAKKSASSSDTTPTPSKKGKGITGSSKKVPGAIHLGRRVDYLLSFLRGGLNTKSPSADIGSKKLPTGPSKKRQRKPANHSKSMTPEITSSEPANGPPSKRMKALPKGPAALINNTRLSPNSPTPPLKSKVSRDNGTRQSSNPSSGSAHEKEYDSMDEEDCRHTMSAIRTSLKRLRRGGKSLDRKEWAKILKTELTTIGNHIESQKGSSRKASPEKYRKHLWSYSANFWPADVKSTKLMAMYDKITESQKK

Sequence of Protein translocase subunit SecA (Escherichia coli (strain K12)) (P10408 whole entry): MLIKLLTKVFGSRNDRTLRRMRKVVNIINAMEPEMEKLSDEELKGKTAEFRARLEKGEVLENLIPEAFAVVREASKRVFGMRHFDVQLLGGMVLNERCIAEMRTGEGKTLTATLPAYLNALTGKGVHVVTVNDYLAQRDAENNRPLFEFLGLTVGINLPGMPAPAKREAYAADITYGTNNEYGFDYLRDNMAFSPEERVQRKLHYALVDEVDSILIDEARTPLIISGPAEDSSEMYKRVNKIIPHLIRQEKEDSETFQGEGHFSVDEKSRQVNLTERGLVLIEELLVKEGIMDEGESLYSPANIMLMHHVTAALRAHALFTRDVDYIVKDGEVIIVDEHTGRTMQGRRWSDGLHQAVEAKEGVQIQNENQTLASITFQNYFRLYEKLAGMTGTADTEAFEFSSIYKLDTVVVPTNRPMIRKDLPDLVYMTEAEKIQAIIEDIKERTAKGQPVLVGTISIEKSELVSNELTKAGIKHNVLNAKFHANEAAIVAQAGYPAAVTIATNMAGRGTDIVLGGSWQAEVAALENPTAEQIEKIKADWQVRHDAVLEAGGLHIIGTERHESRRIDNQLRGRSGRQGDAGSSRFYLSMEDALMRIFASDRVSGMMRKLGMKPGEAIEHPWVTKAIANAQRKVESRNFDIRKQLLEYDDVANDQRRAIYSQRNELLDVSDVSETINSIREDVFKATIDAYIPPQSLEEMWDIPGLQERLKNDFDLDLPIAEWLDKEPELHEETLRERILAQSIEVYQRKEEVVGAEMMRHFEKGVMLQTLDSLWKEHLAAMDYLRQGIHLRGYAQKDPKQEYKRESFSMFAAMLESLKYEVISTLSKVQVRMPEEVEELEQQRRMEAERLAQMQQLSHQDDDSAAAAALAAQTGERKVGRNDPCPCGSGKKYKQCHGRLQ

Structure (SMILES)	Percent Effect [1]	Percent Effect [2]	Percent Effect [3]	Percent Effect (Trypanosoma cruzi)	Percent Effect [4]	Percent Effect [5]	Percent Effect (Homo sapiens)	Percent Effect [6]	Percent Effect [7]	Percent Effect [8]
O=C(COc1ccc2c(c1)CCC2)NS(=O)(=O)c1cncc(Br)c1	-2.61%	2.56%	1.99%	9.3%	-3.28%	3.33%	7.32%	-3.35%	1.21%	1.12%
O=C(c1cc(C2CC2)on1)N1CC[C@]2(C[C@H](Oc3cccnc3)CO2)C1	-7.12%	1.3%	-0.278%	6.52%	-12.2%	6.27%	-3.24%	1.58%	5.13%	0.522%
c1cnnc(N2CCCC(NCc3nnc(-c4ccco4)o3)C2)c1 (stereo not given)	-0.0972%	25.6%	-15.5%	1.03%	-0.82%	25.2%	-0.0242%	9.09%	22.9%	-1.66%
Cc1ccc2oc(C(=O)N3CCCC(c4noc(C)n4)C3)cc2n1 (stereo not given)	-2%	5.13%	1.38%	-3.66%	4.51%	3.84%	11%	4.31%	8.43%	-2.57%
CCOc1ccc2[nH]c(=O)c(CN3CCC(O)CC3)cc2c1	-8.45%	5.41%	3.7%	3.4%	-1.75%	3.77%	-4.92%	9.04%	21.9%	-0.516%
O=C(NCCCn1ccnc1)N1CCCC1c1cccs1 (stereo not given)	-1.21%	12.8%	-12.2%	6.67%	8.2%	11%	-4.65%	7.18%	18.1%	-5.02%
CC(C)c1noc(CCCC(=O)NC2CCS(=O)(=O)C2)n1 (stereo not given)	-0.362%	13.3%	-4.53%	2.01%	-7.98%	12.6%	8.49%	5.79%	15.4%	-11%
COc1ncccc1C(=O)N1CCn2c(COCC3CC3)cnc2C1C (stereo not given)	-3.37%	3.9%	-3.01%	1.07%	-1.62%	8.21%	-16%	4.74%	7.69%	1.11%
CCOC(=O)N1CCN(C(=O)c2sc(-c3ccccc3F)nc2C)CC1	-2.12%	5.41%	6.21%	0.097%	30.4%	13.5%	-3.93%	4.79%	14.6%	-4.07%
CCn1ccnc1CNCC1CCCN1c1cc(NC)ncn1 (stereo not given)	-2.03%	0%	1.76%	-5.62%	2.66%	4.5%	12.1%	4.74%	5.13%	-7.63%
O=C1CCC2(CCCN(CCc3ccccc3)C2)N1Cc1cccnc1 (stereo not given)	-0.897%	22.1%	-2.1%	-2.44%	2.28%	18.8%	4.75%	12.6%	10%	-8.73%
CCc1nc(CNCC2CCCN2c2cc(NC)ncn2)cs1 (stereo not given)	-1.05%	0%	1.02%	9.48%	1.64%	6.91%	-11.3%	3.35%	6.02%	-3.49%
